The entries come from a sample that favours hits as a whole.
ROS inducer: inducers of reactive oxygen species in cancer cells; hit rate 2% among 46,000; ROS induction (% of piperlongumine), % at 10 µM; U2OS ROS induction, H2DCF-DA fluorescence; in the data active = ROS induction above about 79%, passing the limit was not always enough;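 also: 0% = DMSO vehicle median and 100% = reference compound median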
* marks the source's active call; other numbers are inactive results.

SMILES	ROS inducer
O=C(c1ccc(N2CCOCC2)nc1)N1CCCCCC1	-4
C[C@@H]1CN([C@@H](C)CO)C(=O)c2cccc(NS(=O)(=O)c3cn(C)cn3)c2O[C@H]1CN(C)Cc1ccc2c(c1)OCO2	86*
CC(=O)OC/C(=C\COc1cc(=O)oc2cccc(C)c12)CCC=C(C)C	110*
C[C@@H]1CN([C@@H](C)CO)C(=O)Cc2cc(NC(=O)Cc3cn(C)c4ccccc34)ccc2O[C@@H]1CN(C)Cc1ccc(Oc2ccccc2)cc1	122*
COC(=O)C(C)Sc1nnc2c3ccccc3n(Cc3ccccc3)c2n1 (stereo unspecified)	146*
CCOC(=O)c1cn(CC)c2ccc(S(=O)(=O)N3CCc4ccccc4C3)cc2c1=O	-11
C[C@@H]1CCCCO[C@@H](CN(C)C(=O)Nc2ccccc2)[C@@H](C)CN([C@H](C)CO)C(=O)c2cc(NC(=O)Cc3ccccc3)ccc2O1	3
CCc1n[nH]c(=S)c2cc3sccc3n12	14
CC(C)(C)n1nc2c(c1NC(=O)c1ccc(Cl)cc1)CSC2	7
CC1CN(C(=O)CCC(=O)N2CCC(C(N)=O)CC2)c2ccccc2O1 (stereo unspecified)	-8
O=C(NC1CCCCNC1=O)c1cnn(-c2ccccc2)c1C(F)(F)F (stereo unspecified)	-11
O=C(Cn1c(=O)c2cccn2c2ccccc21)NCc1ccccc1	-9
C[C@H]1CN([C@@H](C)CO)C(=O)c2cc(NS(C)(=O)=O)ccc2O[C@H]1CN(C)S(=O)(=O)c1ccccc1	-4
COc1ccc(C#Cc2ccc3c(c2)[C@]2(C(=O)N3)[C@H](C(=O)N3CCc4cc(OC)c(OC)cc4C3)[C@H]3C(=O)O[C@H](c4ccccc4)[C@H](c4ccccc4)N3[C@@H]2c2ccc(OCCO)cc2)cc1	23
Cc1cccc(NC(=O)c2cccc(Br)c2)n1	16
COCCOC(=O)N1C(=O)[C@@]2(c3ccccc31)[C@H](c1ccccc1OCCO)N1[C@H](c3ccccc3)[C@H](c3ccccc3)OC(=O)[C@H]1[C@@H]2C(=O)N1CCc2cc(OC)c(OC)cc2C1	214*
CCc1ccc(NC(=O)Cn2cc(S(=O)(=O)c3ccccc3)c(=O)c3ccccc32)cc1	35
O=C(c1ccc(COc2cc(Cl)ccc2Cl)o1)N1CCSCC1	0
C[C@@H]1CN([C@@H](C)CO)C(=O)c2cccc(NC(=O)Nc3ccc4c(c3)OCO4)c2O[C@H]1CN(C)Cc1ccc(C(F)(F)F)cc1	88*
CC(=O)N/C(=C/c1ccccc1Br)C(=O)NCc1ccc(C)cc1	-5
CC1C=CCC2C(=O)N(c3cccc(O)c3)C(=O)C12 (stereo unspecified)	-6
C[C@@H]1CN([C@@H](C)CO)C(=O)c2cccc(NC(=O)Nc3ccc(C(F)(F)F)cc3)c2O[C@@H]1CN(C)Cc1ccc2c(c1)OCO2	63
CCOC(=O)c1ccc(NC(=O)CSc2nc(N)c3c4c(sc3n2)CCC4)cc1	-36
Cc1ccc(S(=O)(=O)N(C)C[C@@H]2Oc3ccc(NS(=O)(=O)c4cccs4)cc3CC(=O)N([C@H](C)CO)C[C@@H]2C)cc1	13
CC(C)n1nnc2c(=O)oc3ccccc3c21	79*
SMILES	ROS inducer
O=C(O)C1C2C=CC(C2)C1C(=O)Nc1nc2ccc(Br)cc2s1 (stereo unspecified)	2
COc1ccc(C2c3ccsc3CCN2S(=O)(=O)c2ccc(Cl)cc2)cc1 (stereo unspecified)	4
CN(C)S(=O)(=O)c1ccc2c(c1)/C(=C/c1cc3c([nH]1)CCCC3)C(=O)N2	98*
CC1(C)C=Cc2c(c3occc3c3oc(-c4ccccc4)cc(=O)c23)O1	223*
C[C@@H]1CCCCO[C@H](CN(C)CC2CCCCC2)[C@@H](C)CN([C@H](C)CO)C(=O)c2cc(NS(=O)(=O)c3ccccc3)ccc2O1	119*
Cc1cc(C)c2c(n1)sc1c(=O)n(NC(=O)Nc3ccccc3)c(C)nc12	12
CC(C)(C)C1CCC2(CC1)C(C#N)C2(C#N)C(=O)c1ccccc1 (stereo unspecified)	159*
COCCOC(=O)N1C(=O)[C@@]2(c3cc(C#CCCO)ccc31)[C@H](C(=O)N1CCN(c3ncccn3)CC1)[C@H]1C(=O)O[C@H](c3ccccc3)[C@H](c3ccccc3)N1[C@@H]2c1ccccc1OCCO	166*
Cc1ccc(CN2CC34C=CC(O3)C(C(=O)NCCc3ccc(Cl)cc3)C4C2=O)cc1 (stereo unspecified)	-14
CC(C)CN(CC(C)C)c1nnc(NC(=O)c2csc3c2CCCC3)s1	-3
COc1cc2cc(C)nc(Cc3cccc4ccccc34)c2cc1OC	64
N#Cc1c(C(F)(F)F)cc(-c2ccccc2)nc1SCC1COc2ccccc2O1 (stereo unspecified)	19
CC(C)CNS(=O)(=O)c1ccc(F)cc1	-11
O=C(Nc1ccc(-c2nc3ccccc3o2)cc1)c1ccccc1Cl	7
CCCCN1Cc2c(nc3cc(C(C)(C)C)[nH]n3c2=O)C1=O	-8
COc1ccc(-c2nsc(SCC(=O)N3CCCC3)n2)cc1	-9
Cc1ccc(S[C@]2(C(=O)NCC(F)(F)F)CC(=O)N(C3CCCCC3)[C@@H]2c2ccc(CO)cc2I)cc1	19
O=C1NCCN1CCN(CC(O)c1ccccc1)CC(O)c1ccccc1 (stereo unspecified)	-2
O=C(NCCOC12CC3CC(CC(C3)C1)C2)c1cc2ccccc2oc1=O	9
COC(=O)C[C@H]1C(C)(C)C(=O)[C@@H]2C[C@@]3(O)C4=CC(=O)O[C@@H](c5ccoc5)[C@]4(C)CCC3[C@@]1(C)C2=O (stereo partly specified)	-6
CCOC(=O)c1c(NC(=O)c2nc3nc(C)cc(C(F)F)n3n2)sc2c1CCCC2	166*
CS(=O)(=O)N(CC(=O)NCc1ccccc1)c1cc(C(F)(F)F)ccc1Cl	0
Cc1ccc(S(=O)(=O)Nc2ccc3c(c2)CC(=O)N([C@H](C)CO)C[C@@H](C)[C@@H](CN(C)S(=O)(=O)c2ccccc2)O3)cc1	-1
CN(CCC#N)C(=O)c1cc2c(s1)-c1ccccc1S(=O)(=O)C2	0
C[C@H](CO)N1C[C@H](C)[C@@H](CN(C)Cc2ccc(C(F)(F)F)cc2)Oc2c(NC(=O)Nc3ccc4c(c3)OCO4)cccc2C1=O	92*
SMILES	ROS inducer
CCNC(=S)Nc1sc2c(c1C#N)CCC(C)C2 (stereo unspecified)	167*
Cc1ccc(S(=O)(=O)NCCC(=O)N2CCOCCOCCOCC2)cc1	12
C[C@@H]1CN([C@@H](C)CO)C(=O)c2cccc(NC(=O)Nc3ccc4c(c3)OCO4)c2O[C@H]1CN(C)C(=O)Nc1ccc(C(F)(F)F)cc1	8
O=C(CCn1nc(C(F)(F)F)cc1C1CC1)NCCC1=CCCCC1	-8
C[C@@H]1CN([C@H](C)CO)C(=O)c2cc(NS(=O)(=O)c3ccccc3)ccc2O[C@@H]1CN(C)S(=O)(=O)c1ccccc1	-1
C[C@H](CO)N1C[C@H](C)[C@H](CN(C)C(=O)Nc2ccccc2)Oc2ncc(C#Cc3ccc(F)cc3)cc2C1=O	132*
O=C(O)CSc1nnc(Cn2c(=O)sc3ccccc32)n1-c1cccc(C(F)(F)F)c1	40
COc1ccc(C(=O)Cn2c3ccccc3n3nc(-c4ccccc4)nc23)cc1OC	-3
CN(C)c1ccc(/C=C2\C(=O)Nc3ccccc32)c2ccccc12	-8
CN(C)C(=O)Cn1c(=O)oc2ccccc21	-11
OC(CNCc1ccc2c(c1)OCO2)COc1ccc(-c2csnn2)cc1 (stereo unspecified)	14
COc1ccc(NC(=O)N(C)C[C@H]2Oc3ccc(NC(=O)C4CC4)cc3CC(=O)N([C@@H](C)CO)C[C@H]2C)cc1	4
COc1ccc2c(Sc3ccc(C)cc3)c(C(=O)NCCc3ccc(OC)c(OC)c3)[nH]c2c1	6
Cc1cc(C(=O)Nc2cccc3c2O[C@H](CN(C)Cc2ccccc2)[C@H](C)CN([C@@H](C)CO)C3=O)n(C)n1	1
Cc1cc(C)c2nc(N3CCC(C(=O)N4CC(C)CC(C)C4)CC3)sc2c1 (stereo unspecified)	-9
O=C(CSc1nc2ccccc2c(=O)[nH]1)Nc1ccc2c(c1)OCCO2	7
CC(C)CNC(=O)c1ccc(COc2ccc3ccccc3c2)o1	7
Cc1c(C)c(C)c(CS(=O)(=O)CC(=O)Nc2ccc(F)c(Cl)c2)c(C)c1C	3
CC(C)NC(=O)N(C)C[C@@H]1Oc2c(NC(=O)Nc3ccc4c(c3)OCO4)cccc2C(=O)N([C@@H](C)CO)C[C@H]1C	-12
